Usually viability stands for a read-out of living cells in per cent, often relative to untreated cells. In general, inhibition refers to the drop in the measured response relative to a control, in per cent.

The target in assay [1] is ATP-dependent translocase ABCB1 (Homo sapiens) (UniProt P08183). The experiment in a line: MDR1 (ABCB1) efflux transporter inhibition, cell-based (AID 377; in the data active = fluorescence slope change above about 50%). Conditions: MDR1-expressing cells, fluorescent substrate accumulation slope; stronger effect = higher value; concentration not given here.
Assay [2] can be described thus: liver-stage malaria parasite growth inhibition, primary screen, cell-based, HepG2, luciferase luminescence, HepG2 viability (AID 624349; in the data active = parasite load remaining mostly below about 12%, no sharp cut-off; inactive = mostly above about 10%;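 note: 100% = mean of DMSO negative control wells on the same plate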). The settings on record: P. berghei liver stage in HepG2, luciferase luminescence, concentration not given here; parasite load remaining: stronger effect = lower value; viability: measured here: HepG2 viability without parasites.
A short description of assay [3]: sensitizers of A549 cells to miR-34 induction, primary screen, imaging, A549 dox-inducible miR-34, nuclei and caspase counts (AID 1347080;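 active = compounds whose cell count with miR-34 switched on is under 0.7 times the count with it off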). Conditions: A549 miR-34 inducible, Hoechst nuclei count, 48 h.
In assay [4] the target is NAD(+) hydrolase SARM1 (Homo sapiens) (UniProt Q6SZW1). The experiment in a line: SARM1 TIR NADase inhibitors, cell lysate, NAD-Glo luminescence (AID 1508614;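 active = compound whose remaining NAD level is above about 45 nM, limit read from the data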;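 note: higher remaining NAD means stronger inhibition of SARM1 NADase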). Conditions: SAM-TIR HEK293T lysate NADase, at 1 µM, stronger effect = higher value.
The target in assay [5] is Mitogen-activated protein kinase 7 (Homo sapiens) (UniProt Q13164). The assay is described as follows: ERK5 transactivation activators in reporter cells, primary screen, cell-based, HTS (AID 1508626;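 active = luciferase signal above three times the same-plate solvent-only control wells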;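 note: luciferase driven by Gal4-ERK5 fusion binding five Gal4 sites before minimal TATA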). Conditions: HeLa Gal4-ERK5 transactivation, 18 h, at 5 µM, stronger effect = higher value.
Assay [6] can be described thus: kinase inhibitors against Plasmodium liver-stage infection, cell-based, known kinase inhibitor set, luminescence, hepatoma host viability (AID 624392).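 Note: infected cells incubated roughly two days before readout.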 Conditions: Plasmodium liver stage in hepatoma cells, luciferase luminescence, concentration not given here; liver cell % of control: measured here: host liver cell viability; parasite % of control: stronger effect = lower value.

Assay [7] in a line: survival rescue of mitochondrial mutant cells in low glucose, primary screen, MELAS cybrids, Rieske KO mouse fibroblasts, CellTiter-Glo (AID 1508586;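 active = mean z-score across replicates of 1.96 or higher in either the MELAS or the Rieske mutant cell line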;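 note: z relative to plate mean and SD of compound and empty wells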). In general terms: ATP-based viability assays read luminescence as a measure of living cells.
A short description of assay [8]: suppressors of polyQ aggregation in yeast, 75Q-TubU reporter (AID 1593). The settings on record: Yeast 75Q polyglutamine aggregation reporter.
Assay [9] is described as follows: enhancers of SMN2 over SMN1 splicing, cell-based, SMN2/SMN1 luciferase reporters (AID 1598). Conditions: SMN2 vs SMN1 luciferase splicing reporter cells, at 10 µM; SMN1 luciferase ratio: measured here: SMN1 luciferase reporter average; SMN2 luciferase ratio: measured here: SMN2 luciferase reporter average, stronger effect = higher value; SMN2/SMN1 luciferase ratio: stronger effect = higher value. (In general: In a reporter assay the amount or activity of a reporter protein is the signal.)

A short description of assay [10]: rescue of polyQ-huntingtin neuronal dysfunction in worms, whole organism, C. elegans mechanosensory neurons, N-terminal huntingtin (AID 1599). Conditions: touch response, stronger effect = higher value.
Assay [11] in a line: inhibitors of mitochondrial cytochrome c release, biochemical, purified mitochondria (AID 1603).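 Note: mouse liver mitochondria challenged with calcium chloride; signal normalized to the plate average as 100%.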 Conditions: stronger effect = lower value.
Assay [12] in a line: inhibitors of polyQ protein aggregation (AID 1604). Conditions: polyglutamine-induced protein aggregation inhibition assay; stronger effect = higher value; tested at 2.5 µM.
A short description of assay [13]: enhancers of glutamate uptake in motor neurons, MN-1 cell line (AID 1612).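 Note: tested at 1 µM final; 0% = mean of DMSO vehicle wells on each plate; positive means more glutamate uptake than control and negative means less.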 Conditions: MN-1 motor neuron cells, stronger effect = higher value.
A short description of assay [14]: suppressors of polyglutamine aggregation in yeast, 75Q-TubH (AID 1616). The settings on record: S. cerevisiae 75Q-TubH polyglutamine aggregation suppression; stronger effect = higher value.
The nature of assay [15]: polyglutamine-triggered caspase-3 activation inhibitors, cell-based (AID 1583). Conditions: polyglutamine-induced caspase-3 activation, cell assay; stronger effect = higher value;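 tested at 10 µM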.
Assay [16] is described as follows: protection against mutant huntingtin cytotoxicity, PC12 cells, LDH release (AID 1610). The settings on record: PC12 mutant huntingtin toxicity, final LDH at 4 uM, stronger effect = lower value. On the technique in general: Release of lactate dehydrogenase indicates damage to the cell membrane.
The nature of assay [17]: circadian clock period modulators, cell-based, LOPAC library, luminescence reporter (AID 2774).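 Note: values are relative to mean of DMSO wells on each plate.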 The settings on record: circadian reporter cells, at 7 µM, actives lie on both sides.
The subject of assay [18] is Hepatitis C virus NS3 helicase. The assay is described as follows: HCV NS3 helicase inhibitors, primary screen, biochemical, fluorescence polarization, LOPAC1280 library (AID 687035; in the data active = inhibition above about 37%). The settings on record: Purified HCV NS3 helicase, Cy5-dT15 ssDNA binding fluorescence polarization; stronger effect = higher value; concentration not given here.
Assay [19] can be described thus: Cy5 fluorescence quenching or enhancement artefacts, artefact control for HCV NS3 helicase inhibitor project, biochemical, LOPAC1280 (AID 687037). The settings on record: Cy5-DNA-NS3h complex fluorescence interference counterscreen.
The nature of assay [20]: viability rescue of complex I mutant cybrids, primary screen, cell-based, galactose medium, ATP luminescence (AID 1645843;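 active = z-score of at least 1.8 in each of two replicates, scored against plate mean and spread of sample wells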;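 note: positive z means more ATP and so rescue of galactose-driven cybrid death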). The settings on record: complex I mutant cybrid cells, 72 h, stronger effect = higher value.
Where [21] appears, read: stronger effect = lower value, cell number ratio, induced over uninduced.
Setting [22] is: measured here: relative caspase fold change +Dox/-Dox.
Where [23] appears, read: measured here: total cells with miR-34 induction, stronger effect = lower value.
The mark [24] stands for this setting: measured here: total cells without miR-34 induction.
The mark [25] stands for this setting: MELAS cybrid survival, CellTiter-Glo 48 h, stronger effect = higher value.
[26] abbreviates: Rieske KO mouse fibroblast survival, CellTiter-Glo 72 h.

Values joined by “and” are separate entries in the source; they are usually repeats but may differ in a detail not shown here. Equal entries are not always repeated. Inconclusive results are not listed. For some assays here: Entries with a potency or affinity are not part of this list. Active and inactive are the calls of the source. Unless noted, the rule behind the calls is not given here.

Sequence of NAD(+) hydrolase SARM1 (Homo sapiens) (Q6SZW1 whole entry, looked up, the tested form may be a part): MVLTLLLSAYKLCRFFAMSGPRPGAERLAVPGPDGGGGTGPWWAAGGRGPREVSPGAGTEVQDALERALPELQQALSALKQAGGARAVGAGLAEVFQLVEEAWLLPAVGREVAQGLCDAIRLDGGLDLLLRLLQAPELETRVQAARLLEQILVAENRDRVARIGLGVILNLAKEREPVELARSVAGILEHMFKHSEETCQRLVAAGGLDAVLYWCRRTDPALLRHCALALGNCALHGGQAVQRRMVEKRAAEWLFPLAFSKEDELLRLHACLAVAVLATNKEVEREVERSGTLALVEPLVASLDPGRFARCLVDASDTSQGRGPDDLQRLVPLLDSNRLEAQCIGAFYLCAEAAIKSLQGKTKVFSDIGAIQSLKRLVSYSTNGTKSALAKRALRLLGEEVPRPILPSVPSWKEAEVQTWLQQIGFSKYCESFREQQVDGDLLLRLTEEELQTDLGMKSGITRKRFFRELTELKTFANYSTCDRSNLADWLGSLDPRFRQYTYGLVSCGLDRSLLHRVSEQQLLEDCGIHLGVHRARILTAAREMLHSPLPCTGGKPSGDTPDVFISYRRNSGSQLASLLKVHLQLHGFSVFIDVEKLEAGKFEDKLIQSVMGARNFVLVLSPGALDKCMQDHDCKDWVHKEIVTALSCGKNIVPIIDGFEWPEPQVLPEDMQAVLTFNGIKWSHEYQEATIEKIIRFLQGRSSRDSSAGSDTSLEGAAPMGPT
Sequence of Mitogen-activated protein kinase 7 (Homo sapiens) (Q13164 whole entry, looked up, the tested form may be a part): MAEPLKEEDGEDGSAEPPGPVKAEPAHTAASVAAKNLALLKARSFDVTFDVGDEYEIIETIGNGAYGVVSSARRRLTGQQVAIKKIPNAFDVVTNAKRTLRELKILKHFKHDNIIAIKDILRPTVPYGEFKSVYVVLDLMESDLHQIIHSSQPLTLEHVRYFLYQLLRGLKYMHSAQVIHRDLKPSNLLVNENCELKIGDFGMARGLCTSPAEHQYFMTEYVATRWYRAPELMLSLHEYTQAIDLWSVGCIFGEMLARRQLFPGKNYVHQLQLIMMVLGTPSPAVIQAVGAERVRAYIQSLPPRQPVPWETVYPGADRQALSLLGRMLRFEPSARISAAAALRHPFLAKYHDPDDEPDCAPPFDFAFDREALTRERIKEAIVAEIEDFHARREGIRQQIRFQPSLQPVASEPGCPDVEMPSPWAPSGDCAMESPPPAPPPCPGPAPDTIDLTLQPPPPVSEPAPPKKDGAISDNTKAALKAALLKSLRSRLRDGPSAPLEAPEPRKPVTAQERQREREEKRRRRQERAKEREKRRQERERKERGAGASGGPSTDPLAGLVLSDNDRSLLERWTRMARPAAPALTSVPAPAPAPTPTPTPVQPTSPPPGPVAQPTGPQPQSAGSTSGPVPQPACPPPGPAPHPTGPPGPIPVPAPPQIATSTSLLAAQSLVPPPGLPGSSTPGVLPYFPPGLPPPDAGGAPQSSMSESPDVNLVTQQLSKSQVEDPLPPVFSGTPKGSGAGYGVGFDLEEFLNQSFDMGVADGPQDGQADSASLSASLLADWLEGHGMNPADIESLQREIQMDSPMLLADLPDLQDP
Sequence of ATP-dependent translocase ABCB1 (Homo sapiens) (P08183 whole entry, looked up): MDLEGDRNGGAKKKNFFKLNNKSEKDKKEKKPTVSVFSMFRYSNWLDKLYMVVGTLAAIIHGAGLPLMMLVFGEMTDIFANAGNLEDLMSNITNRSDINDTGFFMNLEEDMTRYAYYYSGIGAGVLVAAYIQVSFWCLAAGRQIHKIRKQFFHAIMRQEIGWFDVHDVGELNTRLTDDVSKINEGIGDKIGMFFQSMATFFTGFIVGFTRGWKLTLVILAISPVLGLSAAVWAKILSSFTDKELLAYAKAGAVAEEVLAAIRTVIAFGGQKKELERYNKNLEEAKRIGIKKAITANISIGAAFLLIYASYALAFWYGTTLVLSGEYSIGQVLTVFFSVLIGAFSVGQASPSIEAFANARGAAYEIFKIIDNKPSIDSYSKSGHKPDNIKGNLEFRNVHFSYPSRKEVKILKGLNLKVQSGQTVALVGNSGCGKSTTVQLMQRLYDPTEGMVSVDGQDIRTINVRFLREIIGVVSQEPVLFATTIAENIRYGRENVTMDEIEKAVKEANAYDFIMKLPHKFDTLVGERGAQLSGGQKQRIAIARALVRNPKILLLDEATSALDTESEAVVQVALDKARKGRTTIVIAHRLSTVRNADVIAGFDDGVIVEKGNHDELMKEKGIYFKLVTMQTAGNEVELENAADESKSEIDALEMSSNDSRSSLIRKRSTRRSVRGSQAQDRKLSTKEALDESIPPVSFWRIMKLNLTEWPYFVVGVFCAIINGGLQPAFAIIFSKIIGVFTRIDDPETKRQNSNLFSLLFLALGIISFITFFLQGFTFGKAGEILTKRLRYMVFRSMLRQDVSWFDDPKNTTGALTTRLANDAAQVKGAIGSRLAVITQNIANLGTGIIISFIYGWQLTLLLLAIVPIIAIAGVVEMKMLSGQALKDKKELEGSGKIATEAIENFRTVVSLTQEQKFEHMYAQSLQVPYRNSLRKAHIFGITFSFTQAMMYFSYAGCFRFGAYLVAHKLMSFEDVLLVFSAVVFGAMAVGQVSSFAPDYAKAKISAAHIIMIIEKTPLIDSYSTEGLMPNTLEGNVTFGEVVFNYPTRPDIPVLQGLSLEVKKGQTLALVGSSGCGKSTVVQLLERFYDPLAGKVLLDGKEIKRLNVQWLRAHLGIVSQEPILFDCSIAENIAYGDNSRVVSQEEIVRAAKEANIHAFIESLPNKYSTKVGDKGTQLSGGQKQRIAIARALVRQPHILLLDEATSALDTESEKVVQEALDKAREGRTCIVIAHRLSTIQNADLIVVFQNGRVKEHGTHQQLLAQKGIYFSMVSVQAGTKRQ

Turning to `C=C1CC[C@H](O)C/C1=C/C=C1\CCC[C@]2(C)[C@@H]([C@H](C)CCCC(C)C)CC[C@@H]12`, the fluorescence slope change in assay [1] was 59.6% (active). Besides, the parasite load remaining in assay [2] is 130% (inactive). The viability in [2] was 106%. In addition, the fold change in [3] (setting [21]) was 0.889 (inactive); in assay [3] (setting [22]) it was 1.52. The results for the cell count in assay [3] (setting [23]) and in assay [3] (setting [24]) were 8940 and 10100, respectively. Also, the remaining NAD in [4] is 10 nM (inactive). In addition, the luciferase signal in assay [5] was 48 AU (inactive).
In the case of `Cc1cc(Nc2nc(NC(C)c3ccc(F)cc3)c(C#N)cc2F)n[nH]1` (stereo unspecified), the liver cell % of control in assay [6] is 55.1% and 77.3% and 95.6%. The parasite % of control in [6] is 1.2% (inactive) and 12.7% (inactive) and 40% (inactive). For the same molecule, the fold change in [3] (setting [21]) was 1.16 (inactive); in assay [3] (setting [22]) it was 0.511. Also, the cell count in assay [3] (setting [23]) was determined as 1300; in assay [3] (setting [24]), 1120. Also, the z-score in [7] (setting [25]) was 2.18 (active); in assay [7] (setting [26]), -3.18.
Consider `O[N+]1=CC=CCC1=S.On1ccccc1=S.[Zn]`, for which the score in assay [8] was determined as 0.07. Further, in assay [9], the SMN1 luciferase ratio is 0.04, the SMN2/SMN1 luciferase ratio was 1.77 (active) and the SMN2 luciferase ratio stood at 0.08. Moreover, the rescue above control in assay [10] amounted to 16. Besides, the cytochrome c release ratio in assay [11] came out at 1.27. In addition, in [12], the inhibition of aggregation came out at 0%. The glutamate uptake change in assay [13] is -74.2%. In addition, the aggregation suppression score in assay [14] was -0.0147. Besides, in [2], the parasite load remaining was -0.27% (inactive) and -0.08% (inactive); the viability was 2.62% and 0%. Further, the fold change in [3] (setting [21]) is 0.416 (active). The fold change in assay [3] (setting [22]) is 2.93. In addition, in [3] (setting [23]), the cell count turned out to be 79. Also, in assay [3] (setting [24]), the cell count is 190.
As to `CC(=O)N[C@@H](CC(=O)N[C@H](CCC(=O)O)C(=O)O)C(=O)O`, the parasite load remaining in [2] was 91.6% (inactive). Besides, the viability in assay [2] came to 69.1%. In addition, the fold change in [3] (setting [21]) is 0.929 (inactive); in assay [3] (setting [22]) it was 1.02. Also, the cell count in [3] (setting [23]) is 9500; in assay [3] (setting [24]), 10200. Further, the z-score in assay [7] (setting [25]) is 0.603 (inactive); in assay [7] (setting [26]), 0.146.
With `CCCCCCCCCCCCCCCCCC(=O)OC(CC(=O)O)C[N+](C)(C)C` (stereo unspecified), the inhibition is -2.46% in assay [15] and -2% (inactive) in assay [18]. Further, the score in assay [8] was 0.53. Moreover, the rescue above control in assay [10] was 6.57. Moreover, the cytochrome c release ratio in assay [11] came out at 4.04. In assay [12], this molecule registered an inhibition of aggregation of 52.4%. The same molecule gave a normalised LDH release in assay [16] of 0.986. The glutamate uptake change in [13] was -11.2%. Further, the aggregation suppression score in [14] was -0.125. Further, the period change in [17] was -0.05 h (inactive). Moreover, the fluorescence ratio (interference) in assay [19] is 1 (inactive). Further, the fold change in [3] (setting [21]) is 0.979 (inactive); in assay [3] (setting [22]) it was 0.6. For the same molecule, the cell count in [3] (setting [23]) was found to be 4490; in assay [3] (setting [24]), 4590. Also, the z-score in [20] is -1.38 (inactive).
As for `CN(C)CC=CC(=O)Nc1cc2c(Nc3ccc(F)c(Cl)c3)ncnc2cc1OC1CCOC1` (stereo unspecified), the liver cell % of control in assay [6] was 39.8% and 42.2% and 47.1%. Also, in assay [6], the parasite % of control is 0.262% (inactive) and 0.42% (inactive) and 32.1% (inactive). Moreover, the results for the fold change in [3] (setting [21]) and in assay [3] (setting [22]) were 0.839 (inactive) and 1.69, respectively. In addition, the figures for the cell count in assay [3] (setting [23]) and in assay [3] (setting [24]) were 2280 and 2710, respectively. For the same molecule, the z-score in assay [7] (setting [25]) is 5.09 (active); in [7] (setting [26]), 0.143.
On to `O=[N+]([O-])OCC(CO[N+](=O)[O-])O[N+](=O)[O-]`, for which the parasite load remaining in assay [2] was 15.2% (inactive). Further, the viability in [2] amounted to 94.3%. Besides, the fold change is 0.846 (inactive) in assay [3] (setting [21]) and 4.5 in assay [3] (setting [22]). Moreover, the cell count came out at 10800 in assay [3] (setting [23]) and 12700 in assay [3] (setting [24]). In assay [4], the remaining NAD is 10 nM (inactive).

Values taken from PubChem BioAssay.
